The subject of this assay is RXRa homodimer (NR concentration 180 nM). The assay can be described thus: PBM binding z-score (relative to random genomic background probes); higher = stronger binding; sequences stand for … in GC…GCGATTGACAGCGTAGAATGAAGG
The procedure, abridged:
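The probes on custom Agilent 4×180K protein-binding microarrays were double-stranded, with 34-nt variable regions bearing direct-repeat seeds, single-nucleotide variants, half-site ablations and random human genomic background sequences. Incubation lasted 1 h with ligand-free nuclear receptor dimers in PBS pH 7.4, 2% milk, 0.02% Triton X-100, 1 mM DTT, 0.2 mg/mL BSA and 0.4 mg/ml salmon testes DNA. Antibodies against each partner (one per run) detected bound dimers, and fluorescence scans were regression-normalized. Binding z-scores take the random background probes as reference.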
In turn, GCGACTGGGCCATCAGCAGGTTACCATAACTTAA came in with a PBM binding z-score of -0.151.
On to CCGACTGGGGCCGAAAGGTTACCATACCATCCGG, for which the PBM binding z-score stood at 2.15.
For GCTCGGAGGACAACGTCAGAGCTTTGTCCGTAGA the value was -0.87; for TCATATTGGTAAAGGTGAAAGTCGAACGATATGA, 1.79.
Consider TGAATGAGGTTCAAGATCAGGGAACGTGGCGTCG, for which the PBM binding z-score was 1.66.
TAGCCTAGGTCATTCAGGGGCCAGGATAGAAAGC came in with a PBM binding z-score of 2.86.
AGTCAAAGTTCATCTAGGTAATGTAAGATATGCT registered a PBM binding z-score of 4.6.
On to CGAACTAGGTCACTGACAGGACAGTGAATAGTAA, for which the PBM binding z-score was 2.88.
For GATACAGGGTCAGCTAGAGGCTAGAGTATGGAAA the value was 4.23.
For TCTAGCAGGCCAGAGGGTAACTCAAGAGGTACGG the value was 0.497; for ATCTCTAGGTAGAGTTCAGTGAAAGATCGATAGA, 1.3; for TGAATGAGGTTAAAGTTCAGGGAACGTGGCGTCG, 6.97.
For TCTATTAGATGATTAGGGCAACCGAAACAGCGGA the value was 0.432; for ATATGTAGGTTAAGGGTCATTCTGGTTGGTTCGC, 6.03.
CGTCCAAGGTCAAAGTTCAGTGAAGAGATGACGG showed a PBM binding z-score of 8.84.
For GTTCGGAGGACAAGGTCAGAGCTTTGTCCGTAGA the value was 1.91; for TCGAGTAGGGTACCAATGGGGCATTCAGCTTTCT, 0.0647.
With CGAACTAGGTCAAGAACAGTGAATCTCCGCACGC, the PBM binding z-score turned out to be 2.36.
For TCTTGTAGAGCAAAGGTTAAGAAAGCCGAAGCCT the value was 2.6; for CCGACTGGGCCAAAAAGGTCATTGATGCCGATAA, 4.52; for AAAATGAGGTTACCAAAGATCAGGGAAACGCTTG, 2.93.
For TCATATAGGTAAACAGGGGAAAGTCCGTAAGTTA the value was 0.978.

These data come from the supplement of paper PMC6555819.
